We go through 6 compounds from PubChem BioAssay (NCATS).

Experiment [1] concerns the target alpha-glucosidase (Oryza sativa, rice) (UniProt Q653V4). The experiment is described as follows: Counterscreen for Glucocerebrosidase Inhibitors: qHTS Assay for Rice alpha-Glucosidase at pH 5.0 (AID 997).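 Further: 0% = full activity with enzyme and -100% = basal without enzyme.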 The essentials: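 Rice alpha-glucosidase (4 nM final) with 400 uM 4-methylumbelliferyl-alpha-D-glucopyranoside in citrate buffer pH 5.0, 20 min at room temperature, stopped at pH 10; fluorescence 365/440 nm, compounds 0.7 nM–77 uM, AC50 from Hill fits.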
For orientation: A counterscreen serves to expose hits that act by an unwanted route or on another target.

The nature of experiment [2]: Validation of Assay for Modulators of Lamin A Splicing (AID 1459; active means well fitted curve in the direction sought with a large enough effect in the signal ratio; the % refers to the signal ratio;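 further: cells exposed to compound for two days before reading; 0% is about no effect; ratio rise marks activators and ratio drop marks inhibitors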). The essentials: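 Readout: ratio of GFP (500-530 nm) to RFP (575-640 nm) total object intensity by 488 nm laser-scanning cytometry after 48 hrs. Cells were HeLa S3 clones carrying lamin A-EGFP minigene plus DsRed2 viability reporter; vehicle 0.5% DMSO final.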
In experiment [3] the target is DNA repair nuclease/redox regulator APEX1 (Homo sapiens) (UniProt P27695). In words: qHTS Validation Assay for Inhibitors of the Human Apurinic/apyrimidinic Endonuclease 1 (APE1) (AID 1705;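 further: TAMRA fluorescence gain over two minutes as APE1 cuts a quenched THF abasic duplex; on the % scale 0 is the no-effect control and ±100 the full control effect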). The essentials:
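Read-out: TAMRA fluorescence (525 nm ex, 598 nm em) from cleavage of a quenched THF abasic-site duplex, 50 nM final; activity taken as intensity change between third and first of three reads 60 s apart.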

Experiment [4] is described as follows: Counterscreen for APE1 Inhibitors: Fluorescent Dye Displacement Validation Assay (AID 1707).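 Further: plate controls were ThO with dsDNA and no compound for no effect and ThO without dsDNA for full effect.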 The essentials: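 ThO 250 nM + dsDNA 50 nM (THF abasic site, 5'-TAMRA), Tris-HCl pH7.5/50mM NaCl/2 mM MgCl2/0.01% Tween-20; compounds pin-transferred; ex 480/em 540 nm endpoint. Neutral = no compound; no-DNA ThO wells = negative control.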
Experiment [5] addresses Endonuclease 4 (Escherichia coli (strain K12)) (UniProt P0A6C1). In words: Counterscreen for APE1 Inhibitors: qHTS Validation Assay for Inhibitors of Endonuclease IV (AID 1708). Further: on the % scale 0 is the no-effect control and ±100 the full control effect. The essentials:
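Concentration-response counterscreen run identically to the APE1 assay: 15 min room-temperature preincubation of 2 nM enzyme with compound, reaction started with 50 nM quenched abasic DNA, progress taken from kinetic fluorescence.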

Experiment [6] in a line: qHTS for differential inhibitors of proliferation of Plasmodium falciparum line 3D7 (AID 1876). Further: potency means the concentration at half of the fitted maximal effect.
The nature of experiment [7]: qHTS for differential inhibitors of proliferation of Plasmodium falciparum line D10 (AID 1877).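 Further: parasites grown with compound for 72 h before DNA staining; plate controls were vehicle wells for no effect and reference inhibitor wells for full effect.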 Background: qHTS replaces the single test concentration by a dilution series.
Experiment [8] is described as follows: qHTS for differential inhibitors of proliferation of Plasmodium falciparum line Dd2 (AID 1882).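 Further: plate controls were DMSO vehicle for no effect and 0.29 µM artemisinin for full effect; nearly all actives have a fitted effect of over 65% in size.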 To be noted: Potency: Plasmodium falciparum Dd2 proliferation inhibition. The essentials: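 Dd2-infected erythrocytes (0.3% parasitemia, 2.5% hematocrit final) incubated with compound 72 h at 37 C, 5% CO2; lysed with saponin/Triton buffer containing SYBR Green I, incubated overnight in the dark, then read by fluorescence (485/535 nm). Normalized to 0.29 uM artemisinin and DMSO.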

A short description of experiment [9]: qHTS for differential inhibitors of proliferation of Plasmodium falciparum line W2 (AID 1883).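 Further: parasites grown with compound for 72 h before lysis and staining.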 Further: potency means the concentration at half of the fitted maximal effect.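 On activity change, negative = inhibition: 0% = vehicle wells and -100% = control inhibitor wells.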 Particulars: Potency: Plasmodium falciparum W2 proliferation inhibition.
A short description of experiment [10]: qHTS for differential inhibitors of proliferation of Plasmodium falciparum line HB3 (AID 1886).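 Further: parasites grown with compound for 72 h before SYBR Green readout; plate controls were vehicle for no effect and reference inhibitor for full effect.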 Particulars: Potency: Plasmodium falciparum HB3 proliferation inhibition.
Experiment [11] has as its target Ferritin light chain (Equus caballus) (UniProt P02791). In words: qHTS Validation Assay for Identification of Novel General Anesthetics (AID 2323). Further: on the % scale 0 is the no-effect control and ±100 the full control effect. The essentials: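 10 uM horse-spleen apoferritin + 1-AMA (50% saturated, PBS); cpd pin-transferred, 10 min RT. Ex 380/Em 535 nm endpoint. Activity normalized between free 1-AMA and 1-AMA/apoferritin; 4-parameter Hill fit of concentration-response.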

The target of experiment [12] is ATP-dependent DNA helicase Q1 (Homo sapiens) (UniProt P46063). In words: qHTS Validation Assay for Inhibitors of RecQ-Like Dna Helicase 1 (RECQ1) (AID 2353).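 Further: plate controls were DMSO vehicle for no effect and enzyme-free control for full effect.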 The essentials: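 50 nM RECQ1T1 preincubated 15 min with compound in Tris pH 8.0 buffer with MgCl2, DTT, Tween-20 and 2.5 ug/ml poly(dI-dC); started with 200 nM TAMRA/BHQ-2 forked duplex and 2 mM ATP. Unwinding read as fluorescence (525/598 nm), two reads 2 h apart.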
Sequence of ATP-dependent DNA helicase Q1 (Homo sapiens) (P46063 whole entry, looked up): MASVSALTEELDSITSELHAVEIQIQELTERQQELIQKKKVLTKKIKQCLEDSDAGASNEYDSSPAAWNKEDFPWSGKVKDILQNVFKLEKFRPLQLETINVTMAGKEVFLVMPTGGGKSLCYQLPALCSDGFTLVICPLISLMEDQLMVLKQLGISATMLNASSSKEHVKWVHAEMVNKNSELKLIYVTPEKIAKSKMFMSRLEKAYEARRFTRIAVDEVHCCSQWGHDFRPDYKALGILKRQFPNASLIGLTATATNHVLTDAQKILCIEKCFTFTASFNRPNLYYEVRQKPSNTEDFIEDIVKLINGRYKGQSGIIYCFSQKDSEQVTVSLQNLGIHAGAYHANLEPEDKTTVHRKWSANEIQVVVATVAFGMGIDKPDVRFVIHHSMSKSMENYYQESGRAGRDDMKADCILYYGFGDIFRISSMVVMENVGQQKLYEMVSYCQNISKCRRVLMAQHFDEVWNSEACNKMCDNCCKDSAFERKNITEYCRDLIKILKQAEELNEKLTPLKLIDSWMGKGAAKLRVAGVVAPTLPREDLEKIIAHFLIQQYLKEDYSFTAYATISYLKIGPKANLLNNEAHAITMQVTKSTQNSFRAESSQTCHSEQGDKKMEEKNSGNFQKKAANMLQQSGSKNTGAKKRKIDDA

The target of experiment [13] is RecQ-like DNA helicase BLM (Homo sapiens) (UniProt P54132). The experiment is described as follows: qHTS Validation Assay for Inhibitors of Bloom's syndrome helicase (BLM) (AID 2364).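 Further: plate controls were DMSO vehicle for no effect and enzyme-free control for full effect.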 The essentials:
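BLM 50 nM in 25 mM Tris-HCl pH 8.0, 5 mM NaCl, 2 mM MgCl2, 1 mM DTT, 0.01% Tween-20, 2.5 ug/ml poly(dI-dC); 15 min cpd preinc, RT. Start: 200 nM forked DNA + 2 mM ATP (final). TAMRA read, 2 reads 2 h apart.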

Experiment [14] can be described thus: Cytometric Cell-Based qHTS for Inhibitors of the mTORC1 Signaling Pathway in MEF (Tsc2-/-, p53-/-) Cells (AID 2660).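 Further: percent of cells above a phospho-rpS6 to PI ratio cutoff in each well; plate controls were DMSO for no effect and rapamycin for full effect.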 The essentials:
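Percent of cells positive for normalized phospho-S6 staining is reported, with the cutoff set from rapamycin (7.5 nM) versus DMSO wells. Tsc2-/-, p53-/- MEFs received compound for 24 hrs.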

Experiment [15] in a line: High Content Imaging Cell-Based qHTS for Inhibitors of the mTORC1 Signaling Pathway in MEF (Tsc2-/-, p53-/-) Cells (AID 2666).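 Further: percent of cells scored positive for phospho-rpS6 Ser235/236 immunostaining by imaging.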 To be noted: at 38.3 µM (top of the series). The essentials: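 Read-out: % positive cells per well, with thresholds from highest- and lowest-signal wells, based on phospho-rpS6 (Ser235/236) intensity normalized to Hoechst nuclear stain. Cells: Tsc2-/-, p53-/- MEFs carrying empty vector; compound 24 hrs, 37 degree Celsius.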

Experiment [16] can be described thus: qHTS Assay for Lipid Storage Modulators (AID 1519; calls by dose curve; on activity change, negative = inhibition: on the % scale 0 is the no-effect control and ±100 the full control effect). To be noted: Drosophila S3 cells, BODIPY lipid droplet/cell ratio, laser cytometry, cells loaded with oleic acid. The essentials: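 Cells seeded at 5,000 per well were treated with compounds over a concentration series and loaded with oleic acid (400 uM, as added). Lipid droplet fluorescence (488 nm excitation, 500-530 nm channel) was read by laser-scanning cytometry and normalized to 20 uM Triacsin C.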

A short description of experiment [17]: qHTS for differential inhibitors of proliferation of Plasmodium falciparum line 7G8 (AID 1815).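 Further: parasite growth measured after three days of incubation; plate controls were vehicle wells for no effect and reference inhibitor wells for full effect.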
Experiment [18] is described as follows: qHTS for differential inhibitors of proliferation of Plasmodium falciparum line GB4 (AID 1816).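 Further: parasite growth measured after 72 h incubation; 0% = vehicle DMSO and -100% = reference inhibitor.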 To be noted: Potency: Plasmodium falciparum GB4 proliferation inhibition.
A short description of experiment [19]: qHTS Assay for Modulators of Human Peripheral Myelin Protein 22 (PMP22) Expression/Activity (AID 1967; active means well fitted curve in the direction sought with a large enough effect in the signal ratio; the % refers to the signal ratio;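 further: 0% = untreated cells and 100% end not stated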). The essentials:
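Mouse MSC80 Schwann line, Pmp22 promoter–CBG68 reporter, EF-alpha–CBR internal control. 24h compound exposure, 37 °C/5% CO2, DMEM + 10% FBS. Readout: corrected green/red luminescence ratio, normalized to untreated cells; concentration-response curves fitted and classified.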

Experiment [20] is described as follows: qHTS Assay for Identification of Small Molecule Inducers of Hypoxia Response (AID 2120; active means well fitted curve in the direction sought with a large enough effect in the signal ratio, with a control signal flat, not every such curve was filed as active; the % refers to the signal ratio; further: 0% is about no effect). The essentials: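 HRE-bla ME-180 cells in Opti-MEM with 0.5% dialyzed FBS, pre-plated 4-5 h, then compound titration for 17 h at 37 degrees Celsius. CCF4 loaded 2.5 h at room temperature; 460/530 nm ratio gave %Activity and AC50 for induction.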
[21] abbreviates: measured here: cell count channel max response.
[22] abbreviates: measured here: lipid channel max response.

Where “and” joins values, the source holds several entries; their conditions need not be identical. Equal values may be shown once. Records with an inconclusive call do not appear. Calls of active or inactive are those of the source. Unless noted, the call rests on the fitted dose curve; in most records, active means well fitted curve in the direction sought with a large enough effect; inconclusive means small, poorly fitted or top-dose-only effect, or another doubt; inactive means no such curve, though single readings can be large; an effect the other way counts as inactive or inconclusive.

Sequence of Ferritin light chain (Equus caballus) (P02791 2-175 limits assumed): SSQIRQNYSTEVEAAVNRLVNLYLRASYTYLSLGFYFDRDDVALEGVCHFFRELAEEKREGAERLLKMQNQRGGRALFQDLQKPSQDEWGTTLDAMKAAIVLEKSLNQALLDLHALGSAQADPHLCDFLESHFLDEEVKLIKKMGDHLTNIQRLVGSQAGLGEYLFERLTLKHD
Sequence of DNA repair nuclease/redox regulator APEX1 (Homo sapiens) (P27695 whole entry, looked up): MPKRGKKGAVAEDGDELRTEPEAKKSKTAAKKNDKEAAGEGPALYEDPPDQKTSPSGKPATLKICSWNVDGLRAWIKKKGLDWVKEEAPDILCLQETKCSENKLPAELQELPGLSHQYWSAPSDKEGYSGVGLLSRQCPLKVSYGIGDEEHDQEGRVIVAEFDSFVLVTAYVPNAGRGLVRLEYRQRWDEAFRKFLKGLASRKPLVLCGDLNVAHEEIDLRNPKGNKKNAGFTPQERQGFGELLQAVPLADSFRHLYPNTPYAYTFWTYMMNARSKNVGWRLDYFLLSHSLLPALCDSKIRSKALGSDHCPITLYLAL
Sequence of RecQ-like DNA helicase BLM (Homo sapiens) (P54132 whole entry, looked up): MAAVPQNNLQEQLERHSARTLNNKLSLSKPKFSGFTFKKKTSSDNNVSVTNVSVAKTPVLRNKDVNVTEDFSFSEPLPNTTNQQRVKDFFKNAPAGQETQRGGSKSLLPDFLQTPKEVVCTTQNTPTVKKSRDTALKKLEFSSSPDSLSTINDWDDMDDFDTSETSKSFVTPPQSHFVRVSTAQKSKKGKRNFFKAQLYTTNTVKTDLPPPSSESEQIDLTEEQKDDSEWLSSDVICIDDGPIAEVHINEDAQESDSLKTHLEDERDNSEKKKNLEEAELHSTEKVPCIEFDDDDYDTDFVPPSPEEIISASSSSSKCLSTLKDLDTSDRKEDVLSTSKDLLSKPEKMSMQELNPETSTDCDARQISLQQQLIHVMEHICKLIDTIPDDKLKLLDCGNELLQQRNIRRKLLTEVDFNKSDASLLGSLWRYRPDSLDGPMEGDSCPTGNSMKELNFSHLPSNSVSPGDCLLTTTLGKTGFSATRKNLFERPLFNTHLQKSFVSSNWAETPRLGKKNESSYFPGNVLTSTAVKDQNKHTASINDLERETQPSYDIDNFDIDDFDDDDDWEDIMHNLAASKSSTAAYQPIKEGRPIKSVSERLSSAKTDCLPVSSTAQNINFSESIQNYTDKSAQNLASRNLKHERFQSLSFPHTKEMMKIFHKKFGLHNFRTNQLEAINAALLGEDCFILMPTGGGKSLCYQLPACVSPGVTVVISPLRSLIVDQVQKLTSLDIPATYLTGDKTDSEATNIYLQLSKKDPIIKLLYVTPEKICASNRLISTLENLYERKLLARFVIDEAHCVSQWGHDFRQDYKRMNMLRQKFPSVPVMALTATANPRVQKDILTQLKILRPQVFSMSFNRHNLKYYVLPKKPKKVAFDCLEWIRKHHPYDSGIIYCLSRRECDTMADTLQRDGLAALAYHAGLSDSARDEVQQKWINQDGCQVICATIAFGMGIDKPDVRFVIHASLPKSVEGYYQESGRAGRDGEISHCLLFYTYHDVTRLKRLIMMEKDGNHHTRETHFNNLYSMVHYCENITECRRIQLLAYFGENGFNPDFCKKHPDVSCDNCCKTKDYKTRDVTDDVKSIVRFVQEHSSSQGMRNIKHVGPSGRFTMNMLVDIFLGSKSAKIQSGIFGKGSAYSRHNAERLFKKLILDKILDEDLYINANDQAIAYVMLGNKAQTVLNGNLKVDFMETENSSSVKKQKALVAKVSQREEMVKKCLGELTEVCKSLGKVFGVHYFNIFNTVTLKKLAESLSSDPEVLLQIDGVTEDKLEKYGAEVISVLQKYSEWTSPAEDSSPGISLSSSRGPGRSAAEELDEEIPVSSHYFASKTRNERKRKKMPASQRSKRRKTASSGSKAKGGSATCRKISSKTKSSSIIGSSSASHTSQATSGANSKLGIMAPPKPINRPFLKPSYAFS

Take `Cc1cnc(NC(=O)C2=C(O)c3ccccc3S(=O)(=O)N2C)s1`: the compound was called inactive in experiment [1], in experiment [2], in [3], in [4], in experiment [5] and in experiment [11]. In addition, the compound was classed as inactive in experiment [12], in [14] and in experiment [15]. Moreover, the Potency entry in experiment [6], in experiment [7], in experiment [8], in experiment [10] and in [13] was “inactive” throughout. For the same compound, the Potency in [9] is 8.91 µM (active).

Turning to `NS(=O)(=O)c1cc2c(cc1Cl)NC=NS2(=O)=O`, the outcome in experiment [1], in experiment [2], in experiment [3], in [4], in experiment [5] and in [19] was inactive. Also, the call in experiment [20], in experiment [11], in experiment [12], in [14] and in [15] was inactive. Moreover, the activity change, negative = inhibition is -2.79% (inactive) in experiment [16] (at 25.7 µM (top of the series)); 7.25% (inactive) and -0.143% (inactive) in [16] (at 57.5 µM (top of the series)). In addition, the max response in experiment [16] (setting [21]) is 3.82% and 7.17% and -12.5%; in [16] (setting [22]), 1.14% and 18.5% and -16.5%. In addition, the Potency entry in experiment [17], in experiment [18], in [6], in experiment [7], in experiment [8] and in experiment [10] was “inactive” throughout.

`N[C@@H]1CONC1=O`: the outcome in [1], in [2], in [3], in [4], in experiment [5] and in experiment [19] was inactive. Besides, the compound was called inactive in experiment [11], in [12], in [14] and in experiment [15]. Also, the activity change, negative = inhibition in experiment [16] (at 25.7 µM (top of the series)) was -1.13% (inactive) and 2.32% (inactive); in experiment [16] (at 57.5 µM (top of the series)), 0.855% (inactive). For the same compound, the max response is -10.2% and -6.54% and 0.81% in experiment [16] (setting [21]); -10.7% and -4.08% and 1.58% in experiment [16] (setting [22]). The Potency result in [17], in experiment [18], in [6], in [7], in experiment [8] and in [10] was “inactive” in each case.

Turning to `COc1ccc2nc(S(=O)Cc3ncc(C)c(OC)c3C)[nH]c2c1` (stereo unspecified), in [16] (at 25.7 µM (top of the series)), the activity change, negative = inhibition is -4.82% (inactive). For the same compound, the figures for the max response in [16] (setting [21]) and in experiment [16] (setting [22]) were 6.97% and 1.74%, respectively.

In the case of `CNC[C@H](O)c1cccc(O)c1`, the result in [1], in [3], in [4], in experiment [5], in [11] and in [12] was inactive. Further, the compound was called inactive in [14] and in experiment [15]. Also, in experiment [16] (at 57.5 µM (top of the series)), the activity change, negative = inhibition is 0.239% (inactive). Besides, the max response in [16] (setting [21]) turned out to be 20.5%; in experiment [16] (setting [22]) it was 21.2%. For the same compound, the Potency entry in [17], in [18], in experiment [6], in experiment [7], in experiment [8] and in [9] was “inactive” each time. In addition, the Potency entry in [10] is “inactive”.

On to `Cn1cnc([N+](=O)[O-])c1Sc1ncnc2nc[nH]c12`, for which the call in experiment [1], in [3], in [4], in [5], in [11] and in [12] was inactive. For the same compound, the outcome in experiment [14] and in [15] was inactive. The activity change, negative = inhibition was -1.38% (inactive) in experiment [16] (at 25.7 µM (top of the series)); 0.323% (inactive) and -0.298% (inactive) in [16] (at 57.5 µM (top of the series)). In addition, the max response in [16] (setting [21]) is 0.534% and 6.17% and -33.4%; in experiment [16] (setting [22]) it was 0.0916% and 9.95% and -32.9%. The Potency in experiment [6] and in experiment [9] was 12.6 µM (active) throughout.
